# Laboratory results published in ChEMBL document CHEMBL3988442, “University of Dundee, Small-Polar-MMV Screening Library” (2021).
# The whole screen tested about 48,000 compounds, of which about 13,000 (27%) showed an effect of 50% or more. The list shows a part of the results.
# Test system: Wolbachia pipientis
# Assay: Anti-Wolbachia Cell-Based Screen
# Assay type: functional
# Design: scale not given: in the data most compounds retested in dose-response had high values
# Conditions: 5 µM
row,SMILES,Percent Effect
1,CC1(C)OC(=O)N(CC(=O)N2CCC(c3ccccc3Cl)C2)C1=O (stereo not drawn),91.31%
2,CC(C)c1cccc(NC(=O)Cn2c(=O)n(C)c(=O)c3sccc32)c1,155.2%
3,CCc1n[nH]c(C2CN(C(=O)c3csnn3)CCO2)n1 (stereo not drawn),5.505%
4,Cc1nnsc1CN1C[C@H]2CC[C@@H]1CN(Cc1ccccc1)C2,2.749%
5,Cc1c(Cl)cccc1OCC(=O)NC1(C#N)CCSC1 (stereo not drawn),-5.269%
6,COCCN(C)Cc1ccc(OC)c(OC(F)F)c1,-5.242%
7,O=C1Nc2ccccc2CNC12CCN(CC1CCNC1)CC2 (stereo not drawn),113.7%
8,COc1cccc(N2CCC(N3C[C@@H](NC(C)=O)[C@H](C(C)C)C3)CC2)c1,4.736%
9,CS(=O)(=O)c1ccc(C(=O)NCc2nc3cc(F)ccc3[nH]2)cc1,97.05%
10,CN(Cc1ccc(N2CCCCC2)cc1)Cc1noc(C(C)(C)C)n1,16.16%
11,CCS(=O)(=O)N1CCc2c(nc(C3CCCN3)nc2NC)C1.Cl (stereo not drawn),89.89%
12,Cn1nc2c(cc1=O)CN(Cc1nc(C3CC3)no1)CC2,27.59%
13,CC1(c2[nH]ncc2C(N)=O)CCN(S(=O)(=O)c2ccccc2)CC1,129%
14,COC1COC2(CCN(Cc3ccco3)CC2)C1 (stereo not drawn),-9.93%
15,O=C(NCCCn1ccnc1)NCC(c1ccco1)N1CCCC1 (stereo not drawn),97.42%
16,CNc1cccc(C2CCCN(C(=O)c3cnccn3)C2)n1 (stereo not drawn),101.6%
17,CCSCCC(=O)NC1CCN(C(C)c2ccccc2)CC1 (stereo not drawn),-12.67%
18,CNC(=O)N1CCc2cc(C(=O)N(C)C)c(NCC3CC3)nc2CC1.O=C(O)C(F)(F)F,7.418%
19,Cc1ccc2c(c1)[C@@H](CC(=O)N1CCOCC1)CCO2,86.47%
20,O=C(Nc1cccc(OCc2ccc(F)cc2)c1)C1COCCO1 (stereo not drawn),-6.014%
21,COCCCN1C(=O)CC[C@H]2CN(c3ccnc4ccccc34)CC[C@H]21,-6.412%
22,O=C1CCCN1Cc1noc(-c2ccc(Cl)cc2)n1,123.5%
23,CN1CCC(C(=O)N2CCC(=Cc3cccc(F)c3)CC2)CC1=O (stereo not drawn),-1.128%
24,O=C(O)C(F)(F)F.O=C(O)C(F)(F)F.O[C@H]1CCN(CC2CC2)[C@H]1Cc1ccncc1,1.351%
25,Cc1cn(CCn2ccnc2-c2sccc2C)nn1,-12.56%
26,CN(C)C(=O)c1ccccc1NC(=O)N(C)Cc1ccccc1O,-13.22%
27,CN(Cc1cnn(C)c1)Cc1nc(Cc2cccc(Cl)c2)no1,5.655%

row,SMILES,Percent Effect
1,Cc1ccc(OC2(C(=O)O)CCN(C/C=C/c3ccco3)CC2)c(C)n1,-5.357%
2,CCN(CC)Cc1ccc(C(=O)NC2CCc3ccccc32)o1 (stereo not drawn),-6.624%
3,CSc1ccc(NS(=O)(=O)c2cnn(C)c2)cn1,-3.394%
4,CC(C)c1ncc(CN2C[C@@H](CN3CCCC3)[C@@H](CO)C2)cn1,-18.71%
5,CC(NC(=O)N1CCN(c2cccs2)CC1)c1ccncc1 (stereo not drawn),-4.876%
6,Cc1cccc(-c2nc(CN3CCn4c(nnc4C4CC4)C3)no2)c1,0.9786%
7,CN1C(=O)C(C)(C)COc2ccc(NS(=O)(=O)Cc3ccccc3)cc21,99.35%
8,OC(CN1CCCc2ccc(F)cc21)Cn1cccn1 (stereo not drawn),-5.11%
9,Cc1ccc(-c2ccnc(N3CCC4(CC3)CNC(=O)C4)n2)c(C)n1,-12.24%
10,CC(=O)N(C)CC(=O)NC1(c2ccc(Cl)c(Cl)c2)CC1,-1.911%
11,CCOc1ccc(C(=O)N(C)Cc2nccn2CC(F)(F)F)cc1,117.2%
12,CCC(C)NC(=O)Nc1ccc(CN2CCOC2=O)cc1 (stereo not drawn),17.46%
13,COc1cccc(CC(=O)NCCc2nnc3n2CCCCC3)c1,-1.985%
14,Cc1csc(N(C)C(=O)C2CC(=O)N(CCc3ccccc3)C2)n1 (stereo not drawn),4.812%
15,COc1ccc(C(C)N2CCC(C(=O)NC3CC3)CC2)cc1Cl (stereo not drawn),5.354%
16,NC(=O)C1CCN(C(=O)c2cccn2Cc2cccs2)C1 (stereo not drawn),92.97%
17,COc1cc2c(cc1-c1nc3c(cnn3C(C)C(C)C)[nH]1)OCO2 (stereo not drawn),-3.309%
18,O=C(O)C(F)(F)F.O=C(c1cocn1)N1CCC2(CC1)CC(Oc1ccccn1)CO2 (stereo not drawn),3.532%
19,CC(C)N1CCC(NCc2cccnc2N(C)C)CC1,4.897%
20,COCCNC(=O)[C@H]1CN(Cc2scnc2C)C[C@H]2OCC[C@@H]12.O=C(O)C(F)(F)F.O=C(O)C(F)(F)F,-9.051%
21,CCCN1CCC(c2nc3ccc(NCc4ccccc4)cn3n2)CC1.O=C(O)C(F)(F)F.O=C(O)C(F)(F)F,-22.92%
22,CC(C)CN1CCCn2nc(CNC(=O)CN3CCOC3=O)cc2C1,1.752%
23,CCC1CN(CC(=O)Nc2sccc2C#N)CCO1 (stereo not drawn),-10.74%
24,Cc1nc(CCCNC(=O)C2CC(=O)N(C3CC3)C2)sc1C (stereo not drawn),0.5008%
25,CCOc1ncccc1C(=O)N1CCCC(c2nccn2CCOC)C1 (stereo not drawn),-5.342%
26,CC(=O)N1CCN(C(=O)C2SCCc3sccc32)CC1 (stereo not drawn),-2.542%
